From PubChem BioAssay (NCI)
The panel holds about 83,000 compounds, 20% with a hit somewhere; the sample as a whole holds those more often.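 Cells were grown in 96-well plates and exposed to the test compound at a single concentration for 48 hours; results are reported as percent growth, with values below 10 considered active.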 A number with no mark means an inactive call. Activity calls are given as the source filed them.

test system: HCC-2998 colon; assay: NCI-60 one-dose screen, 48 h (100 = growth as untreated, 0 = no growth, -100 = all killed); details: 10 µM unless noted
Experimental: Growth inhibition of the HCC-2998 human tumor cell line is measured as a screen for anti-cancer activity. Cells are grown in 96 well plates and exposed to the test compound for 48 hours. Compounds are tested at a single concentration, which is 10^-5 M for most compounds. The reported endpoint is percent growth (GI% or GIPRCNT), where numbers from 0 - 100% represent growth inhibition, and numbers from -100% - 0 represent cell death. For example, a value of 40 represents 60% growth inhibition. A value of 0 means no net growth occurred over the course of the experiment. A value of -40 indicates 40% of cells at the beginning of the experiment died by the end of the experiment. A value of -100 means all cells are dead at the end of the experiment.
NCI-60 Human Tumor Cell Lines Screen was performed using the standard one-dose NCI protocol, which is described in more detail at https://dtp.cancer.gov/discovery_development/nci-60/default.htm.
Compounds with GIPRCNT values below 10 were considered active. Activity score was based on GIPRCNT using the following formula: […]
Score is 0 for GIPRCNT values of 100 or above, 50 for GIPRCNT values of 0, and 100 for GIPRCNT values of -100.

`COC(=O)N[C@H]1CCc2c(Br)c(OC)c(OC)c(OC)c2-c2ccc(SC)c(=O)cc21` was tested. Which growth did it give?
Its growth is 17.2%.

For `CCCCC1(CCC)C(=O)NC(=S)NC1=O`, which growth is on record?
The growth was 106%.

How did the growth turn out when `C1CCC([PH+](C2CCCCC2)C2CCCCC2[PH+](C2CCCCC2)C2CCCCC2)CC1.[Au].[CH-]1CCCCC1CC1CCCC[N-]1` (stereo not given) was run?
Its growth is -92.5% (active).

How did the growth turn out when `CC[S][Hg][Cl]` was run?
Its growth is 111%.

With `O=C(O)c1ccc([S-])cc1.[Au+].c1ccc(CN2[CH-]N(Cc3ccccc3)C(c3ccccc3)=C2c2ccccc2)cc1` as the compound, how does the growth read?
The growth was -72.7% (active).

Which growth does the source give for `CNC(=O)Oc1cccc(C(F)(F)F)c1` here?
The growth was 113%.

How did the growth turn out when `CC12CCC=CC1CCC1C2CCC2(C)C(c3ccc(=O)oc3)CCC12O` (stereo not given) was run?
Its growth is -21.5% (active).

For `O=C1C2C(C(=O)[N]1[Hg][c]1cccs1)C1(Cl)C(Cl)=C(Cl)C2(Cl)C1(Cl)Cl` (stereo not given), which growth is on record?
Its growth is 49.7%.

Which growth does the source give for `CCCCCCC(=O)NC1=C(N2CC2)C(=O)C(NC(=O)CCCCCC)=C(N2CC2)C1=O` here?
The growth was 53.9%.

Which growth does the source give for `C/C(=C\c1cc(C(F)(F)F)nn1CCNC(=O)OC(C)(C)C)[C@@H]1C[C@@H]2O[C@]2(C)CCC[C@H](C)[C@H](O)[C@@H](C)C(=O)C(C)(C)[C@@H](O)CC(=O)O1` here?
Its growth is 57.3%.

For `CC(=O)O[C@H](C[C@H](C(C)C)N(C)C(=O)[C@@H](NC(=O)[C@H]1CCCCN1C)C(C)C)c1nc(C(=O)NC2CCC(C(=O)O)CC2)cs1` (stereo not given in full), which growth is on record?
The growth was 83.7%.

How did the growth turn out when `Cc1cc(-c2nc3cc(F)ccc3[se]2)cc(F)c1N` was run?
Its growth is 35.5%.

Which growth does the source give for `CC1(C)N=C(N)N=C(N)N1c1cccc(CCCCc2ccc(Cl)c(S(=O)(=O)F)c2)c1` here?
The growth was 35.1%.

With `CC(CC1CCCCC1)NCc1ccccc1` (stereo not given) as the compound, how does the growth read?
Its growth is 95.3%.

`O=[N+]([O-])CC(O)C(Cl)(Cl)Cl` (stereo not given) was tested. Which growth did it give?
Its growth is 106%.

How did the growth turn out when `Cc1ccc(S(=O)(=O)C(Cl)(Cl)Cl)cc1` was run?
The growth was 107%.

Which growth does the source give for `Cc1ccc(N2COOC3(OOC2)C2CC4CC(C2)CC3C4)cc1` here?
The growth was 107%.

How did the growth turn out when `COc1ccc(C(=O)c2cc(OC)c(OC)c(OC)c2)cc1OC(C)=O` was run?
The growth was 25.5%.

With `COc1ccc(C2=CC(c3ccc(OC)c(OC)c3)c3c(c4ccccc4oc3=O)O2)cc1OC` (stereo not given) as the compound, how does the growth read?
Its growth is 31.4%.

With `CC[C@H](C)[C@H](NC(=O)[C@H]1CCCCN1C)C(=O)N(C)[C@H](C[C@@H](O)c1nc(C(=O)N[C@@H](Cc2ccccc2)C[C@H](C)C(=O)O)cs1)C(C)C` as the compound, how does the growth read?
The growth was 99.9%.

Which growth does the source give for `O=c1[nH]cc(N(CCCl)CCCl)c(=O)[nH]1` here?
The growth was 61.6%.

`CS(=O)(=O)CCN1CC2CCCC(C2)C1` was tested. Which growth did it give?
Its growth is 99.5%.

With `O=C1C(Cl)=C(N2CCOCC2)C(=O)c2ccccc21` as the compound, how does the growth read?
Its growth is 108%.

How did the growth turn out when `CCOP(=O)(Cc1ccc(C#N)cc1)OCC` was run?
The growth was 110%.

With `CC(=O)OCc1cc[c]([Hg][Cl])o1` as the compound, how does the growth read?
Its growth is 76.4%.

`Cc1cnc(/C=C/C(=O)O)cc1-c1cc2c(cc1C)C(C)(C)CCC2(C)C` was tested. Which growth did it give?
Its growth is 85.3%.

With `Cc1cc(C)cc(Nc2nc3c(s2)CC[C@@]2(C)C3=CC[C@@H]3[C@@H]2CC[C@]2(C)C(=O)CC[C@@H]32)c1` as the compound, how does the growth read?
The growth was 94.2%.

With `COC(=O)[C@H](Cc1ccccc1)NC(=O)c1csc([C@@H](C[C@H](C(C)C)N(C)C(=O)[C@@H](NC(=O)[C@H]2CCCCN2C)C2CC2)OC(C)=O)n1` as the compound, how does the growth read?
Its growth is 16.1%.

For `CCC(C)(C)[C@H](NC(=O)[C@H]1CCCCN1C)C(=O)N(C)[C@H](C[C@@H](OC(C)=O)c1nc(C(=O)N[C@@H](Cc2ccccc2)C[C@H](C)C(=O)O)cs1)C(C)C`, which growth is on record?
Its growth is 22.2%.

Which growth does the source give for `CC(=O)O[C@H]1C(=O)[C@@]2(C)[C@H]([C@H](OC(=O)c3ccccc3)[C@]3(O)C[C@H](OC(=O)[C@H](OC(=O)OCC4COC(C)(C)O4)[C@@H](NC(=O)c4ccccc4)c4ccccc4)C(C)=C1C3(C)C)[C@]1(OC(C)=O)CO[C@@H]1C[C@@H]2O` (stereo not given in full) here?
Its growth is 39.9%.

For `COc1ccc(NC([Se])=NC23CC4CC(CC(C4)C2)C3)cc1`, which growth is on record?
Its growth is 14.6%.

For `CC12CCC(O)CC1=CCC1C2CCC2(C)C(O)CCC12` (stereo not given), which growth is on record?
The growth was 109%.

With `O=C1C=C(N2C3C4CCC(C4)C32)C(=O)C=C1c1ccccc1` (stereo not given) as the compound, how does the growth read?
The growth was 115%.

Which growth does the source give for `COc1cc2c(cc1OCc1ccccc1)C(CC(C)C)=[N+](C)CC2` here?
Its growth is 79%.

With `CCCC[C@H](NC(=O)[C@H]1CCCCN1C)C(=O)N(C)[C@H](C[C@@H](OC(C)=O)c1nc(C(=O)N[C@@H](Cc2ccccc2)C[C@H](C)C(=O)OCC)cs1)C(C)C` as the compound, how does the growth read?
Its growth is 14.5%.

`C[N+](C)(C)Cc1cc(Cl)ccc1O` was tested. Which growth did it give?
Its growth is 104%.

With `CC(=O)OC1CCC2(C)C(CCC3C2CC(=O)C2(C)C3CC(Sc3ccc(N(CCCl)CCCl)cc3)C2C(C)=O)C1` (stereo not given) as the compound, how does the growth read?
Its growth is 87.2%.

For `CC(=O)c1ccc(C(=O)NCC2CCC3(CC2)OOC2(CCCCC2)OO3)cc1`, which growth is on record?
Its growth is 108%.

With `N#CC1C(C#N)C2CCC1C1C2N1c1ccccc1` (stereo not given) as the compound, how does the growth read?
Its growth is 102%.

With `COc1cc2ncnc(Nc3ccc(F)c(Cl)c3)c2cc1OCC(=O)N1CCN(C)CC1` as the compound, how does the growth read?
Its growth is 102%.
